Data published in PubChem BioAssay AID620 (Sanford-Burnham Center for Chemical Genomics, 2007).
Screen size: about 87,000 compounds; about 360 (0.41%) were called active. Rule as the data show it: active = cytotoxicity above about 50%; inactive = the rest. Only a selection was taken, and actives are over-represented in it overall.

Experiment: HT1080 cell viability loss – fluorescence readout (AID 620);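 also: cells exposed to compound overnight then 4 h with Alamar Blue; 0% = vehicle DMSO and 100% = killing control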
Conditions: at 10 µM, active compounds read high

Row | Structure (SMILES) | cytotoxicity
1 | C=C(C)COc1ccc(-c2n[nH]c(C)c2-c2ccc(OC)cc2)c(O)c1 | -14.1% (inactive)
2 | CCCCS(=O)(=O)c1sc2nc(C)cc(C)c2c1N | 12.9% (inactive)
3 | OC(CNCCc1ccccc1)c1ccccc1 (configuration not stated) | -2.3% (inactive)
4 | CCSC1=C(C#N)C(c2ccc(C)s2)CC(=O)N1 (configuration not stated) | 0.8% (inactive)
5 | O=C(O)C1CC=CCC1C(=O)N1CCc2ccccc21 (configuration not stated) | -3.6% (inactive)
6 | O=C(CN(C(=O)Cn1nnc(-c2cccs2)n1)c1ccc2c(c1)OCCO2)NCC1CCCO1 (configuration not stated) | -1.3% (inactive)
7 | CSc1nc(C)c2cc(C)oc2n1 | 10.3% (inactive)
8 | O=C(NCc1ccco1)C(C(=O)c1ccc(F)cc1)n1ccccc1=O (configuration not stated) | -0.6% (inactive)
9 | COc1ccc2nc(-n3c(C)ccc3C)sc2c1 | -1.1% (inactive)
10 | CCOC(=O)c1ccccc1NC(=O)Nc1ccc(OC)c(OC)c1 | -1.4% (inactive)
11 | COc1ccc(NS(=O)(=O)c2cc(OC)ccc2NC(=O)c2cc(C)oc2C)cc1 | 54% (active)
12 | COc1ccc2nc(-c3ccccc3)[nH]c2c1 | 28.2% (inactive)
13 | Cc1ccc2c(c1)c1c3n2CCN(C(=O)CN2CCN(C)CC2)C3CCC1 (configuration not stated) | 12.8% (inactive)
14 | CCCCn1c(N)c(N(CC)C(=O)c2ccc3c(c2)S(=O)(=O)c2ccccc2C3=O)c(=O)[nH]c1=O | -1.2% (inactive)
15 | Cc1cc(C)c(NC(=O)c2ccc(S(=O)(=O)N3CCOCC3)cc2)c(C)c1 | -5.9% (inactive)
16 | CN(C)c1ccc(-c2nn3c(-c4ccncc4)nnc3s2)cc1 | 0.5% (inactive)
17 | COc1ccc(Cl)cc1NS(=O)(=O)c1ccc(OC)c(OC)c1 | -2.2% (inactive)
18 | CN1Cc2cc(C(=O)c3cc(Cl)cc(CSc4ncccn4)c3O)cnc2NC1=O | 70.1% (active)
19 | COc1ccc2nc(-c3cccc(N)c3)[nH]c2c1 | 33.4% (inactive)
20 | CSc1cc(-c2ccccc2)n(Cc2ccccc2Cl)c(=O)c1C#N | 57.5% (active)
21 | O=C(c1cnn2cccnc12)N1CCN(c2ccccc2)CC1 | 6.5% (inactive)
22 | O=C(c1cccs1)N(Cc1ccco1)Cc1cc2ccccc2[nH]c1=O | -4.8% (inactive)
23 | O=C(Cc1ccc(F)cc1)NCCc1ccccc1 | -6.5% (inactive)
24 | Cc1nnc(N2C(=O)C(O)=C(C(=O)c3ccco3)C2c2ccc(C(C)C)cc2)s1 (configuration not stated) | -3.4% (inactive)
25 | O=C(NCc1ccncc1)Nc1ccc(F)cc1 | 14.7% (inactive)

Row | Structure (SMILES) | cytotoxicity
26 | OCCN1CCN(CCCN2c3ccccc3Sc3ccc(C(F)(F)F)cc32)CC1 | 91.7% (active)
27 | CN1C(=O)CSc2ccc(NC(=O)N3CCc4ccccc43)cc21 | 64.2% (active)
28 | COc1ccc(NS(=O)(=O)Cc2ccccc2Cl)cn1 | 14.8% (inactive)
29 | COC(=O)C1CC(=O)N(CCc2c[nH]c3ccccc23)C1 (configuration not stated) | 2.6% (inactive)
30 | COc1cc(CC(=O)NCc2ccc3c(c2)OCO3)cc(OC)c1OC | 3.1% (inactive)
31 | COc1ccc(-c2nnc3n2N=C(C)CS3)cc1 | -10.3% (inactive)
32 | Cc1ccccc1NS(=O)(=O)c1ccc(NC(=O)c2ccco2)cc1 | 2.4% (inactive)
33 | COc1ccc(OC)c(C2=Nn3c(nnc3-c3cc(OC)c(OC)c(OC)c3)SC2)c1 | 64.1% (active)
34 | O=C(NCc1ccccc1)C1(c2ccccc2)CCN(S(=O)(=O)c2ccccc2)CC1 | -1.9% (inactive)
35 | CC1CCc2c(sc3ncnc(SCC(=O)c4ccccc4)c23)C1 (configuration not stated) | 4.4% (inactive)
36 | COc1ccc([C@@H]2Sc3ccccc3N(CCN(C)C)C(=O)[C@@H]2OC(C)=O)cc1 | 31.1% (inactive)
37 | c1ccc(CNc2nc3ccccc3[nH]2)cc1 | 4.5% (inactive)
38 | COc1ccccc1-c1nnc(Nc2nc3c(OC)cccc3s2)o1 | 51.8% (active)
39 | CCSC1(SCC)N=C(N)C2(C#N)C(c3ccccc3)NC(C)=C(C)C12C#N (configuration not stated) | 6.9% (inactive)
40 | CCn1c(SCC(=O)Nc2ccc3c(c2)OCO3)nnc1-c1cnccn1 | 102% (active)
41 | CCOC(=O)CS(=O)(=O)c1ccccc1 | -4.5% (inactive)
42 | Cc1ccc(SCC(=O)NCCCN2CCOCC2)cc1 | 4.3% (inactive)
43 | O=C(O)CCc1ccc(-c2cccs2)n1CCC(=O)O | -6.8% (inactive)
44 | COc1ccccc1C(=O)NC1CCCCCCC1 | 3.1% (inactive)
45 | Cc1cc(N2CCCC2=O)cc(C)c1S(=O)(=O)NCCOc1ccccc1 | 0.6% (inactive)
46 | COCCCNC(=O)c1cccc(C(=O)NCCCOC)c1 | 0.6% (inactive)
47 | O=C(c1ccco1)N1CCN(C(=O)N2c3ccccc3Sc3ccccc32)CC1 | 60.9% (active)
48 | CC(C)c1ccc(C(=O)CSc2ncn[nH]2)cc1 | -3.4% (inactive)
49 | CC(NS(=O)(=O)c1ccc(OCC(=O)N2CCOCC2)cc1)c1ccccc1 (configuration not stated) | 0.3% (inactive)
50 | CC1(C(=O)NC2CCCC2)CCC(=O)N1Cc1ccc2c(c1)OCO2 (configuration not stated) | 20.7% (inactive)

Row | Structure (SMILES) | cytotoxicity
51 | CN1CCN(C2=C(Cl)C(=O)C(c3cnc(N4CCCCC4)s3)=C(Cl)C2=O)CC1 | 37.1% (inactive)
52 | O=c1c2ccccc2c(C=NC2CCS(=O)(=O)C2)c(O)n1-c1ccccc1 (configuration not stated) | -6.8% (inactive)
53 | Cn1c(SCc2ccccc2Cl)nc2ccccc21 | 30.7% (inactive)
54 | CCOC(=O)c1[nH]c2c(c1C)C(=O)CC(c1ccc(F)cc1)C2 (configuration not stated) | 70.2% (active)
55 | Fc1ccc2[nH]c3c(N4CCN(c5ccccc5)CC4)ncnc3c2c1 | -4.2% (inactive)
56 | CCNc1nc(NCC)nc(N2CC(=O)N(CC(=O)OCC)C2=N)n1 | 4.9% (inactive)
57 | COc1ccc(C(=O)c2ccc(N(C)C)cc2)c2ccccc12 | 63.3% (active)
58 | CCS(=O)(=O)n1nc(-c2ccc(Cl)cc2)nc1N | 0.1% (inactive)
59 | CCOC(=O)c1cccc(NC(=O)CSc2nnc(-c3cccnc3)n2CC)c1 | 12.7% (inactive)
60 | Cc1ccc2[nH]c(=O)c(-c3nc4ccccn4c3NCc3ccco3)cc2c1 | -4.4% (inactive)
61 | CCOC(=O)c1[nH]c(C)c(C(=O)Nc2cc(Cl)ccc2C)c1C | 52% (active)
62 | CC(C)Sc1nc(-c2ccccc2)cc(=O)[nH]1 | 16.9% (inactive)
63 | CO/N=C/C(=N\Nc1ccc(C)cc1)C(=O)c1ccc(OC)cc1 | 53.7% (active)
64 | CCCC1=Nc2cc(C(=O)NCCCOCC)ccc2Sc2ccccc21 | 63.8% (active)
65 | CN(C)c1ccc(-c2nn3c(-c4ccccc4Cl)nnc3s2)cc1 | 57.2% (active)
66 | CC(C)N(c1ccccc1)c1ccc(NC(=O)C2CCCO2)cc1 (configuration not stated) | -3.8% (inactive)
67 | c1ccc(-c2nc3ccccc3nc2N2CCOCC2)cc1 | 19.1% (inactive)
68 | COC(=O)c1ccc(Cl)c(NS(=O)(=O)c2ccc3c(c2)OCCO3)c1 | 35.5% (inactive)
69 | Cc1ccccc1NC(=O)CN1C(=O)NC2(CCCCC2)C1=O | 10% (inactive)
70 | COc1ccccc1-n1cnc2cc(NCc3cccs3)ccc21 | 60% (active)
71 | c1ccc(NCc2nnc3n2CCCCC3)cc1 | 1.8% (inactive)
72 | C=CCn1c(SCc2c(C)noc2C)nc2ccccc2c1=O | 60.3% (active)
73 | N#Cc1ccccc1Cn1c(=O)n(C2CCCC2)c(=O)c2ccccc21 | 4.1% (inactive)
74 | CCOC(=O)c1[nH]c(C)c(C(=O)Nc2ccc(C)c(C)c2)c1C | -11.9% (inactive)
75 | O=C1C=C(N(CCO)CCO)C2(CCCCC2)O1 | -7.3% (inactive)

Row | Structure (SMILES) | cytotoxicity
76 | COCCn1nnnc1CN(Cc1ccco1)Cc1cc2cc3c(cc2[nH]c1=O)OCO3 | -10.7% (inactive)
77 | COc1ccc(CC(=O)NCc2nnc(SCC(=O)N3CCN(c4ccccc4)CC3)n2C)cc1 | -7% (inactive)
78 | COc1ccc(-c2nnc(Nc3nc4c(OC)cccc4s3)o2)c(OC)c1 | 8.4% (inactive)
79 | CCOc1ccc(C2=Nn3c(nnc3-c3ccccc3OC)SC2)cc1 | 62.9% (active)
80 | COc1ccc(C2=NOC(C(=O)NCc3ccc(F)cc3)C2)cc1 (configuration not stated) | 7% (inactive)
81 | COC(=O)c1[nH]c2c(c1C)C(=O)CC(c1cc(OC)ccc1OC)C2 (configuration not stated) | -2.1% (inactive)
82 | CCOC(=O)C1CCN(C(=O)CCCN2C(=O)c3ccccc3C2=O)CC1 | 5% (inactive)
83 | Cc1nn(Cc2ccc(F)cc2)c(C)c1NC(=O)c1cnn2c1NC(c1cccs1)CC2C(F)(F)F (configuration not stated) | 11% (inactive)
84 | C(=C\c1ccccc1)/CSc1nnc(-c2ccncc2)n1Cc1ccco1 | -2.1% (inactive)
85 | COc1ccc(C2=Nn3c(nnc3-c3ccccc3)SC2)cc1OC | 11.6% (inactive)
86 | CCc1cccc(CC)c1NC(=O)CN1CC(C)SC1=NC1CCCCC1 (configuration not stated) | -4.4% (inactive)
87 | CCCn1c(=N)c(C(=O)NC2CCCC2)cc2c(=O)n3cccc(C)c3nc21 | 9.1% (inactive)
88 | O=C(CSc1nnc(-c2cccs2)n1Cc1ccco1)Nc1ccc2c(c1)OCO2 | 1.2% (inactive)
89 | COc1cc(/C=N/Nc2nc3ccccc3o2)cc(OC)c1O | 17.8% (inactive)
90 | O=C1CCCN1c1ccc(S(=O)(=O)NCCOc2ccccc2)cc1 | -6.1% (inactive)
91 | CCOC(=O)c1ccc(NC(=O)CN2CCc3ccccc3C2)cc1 | -3.7% (inactive)
92 | C=C(C)COc1ccc(-c2n[nH]c(C)c2-c2ccc(Br)cc2)c(O)c1 | 50.7% (active)
93 | COc1ccccc1-n1cnc2cc(C(=O)NCc3ccco3)ccc21 | -2.4% (inactive)
94 | Cc1oc2c(c1C(=O)Nc1cccc(C(=O)O)c1)CCCC2 | 9.3% (inactive)
95 | CCOC(=O)C1=C(C)NC(SCC(=O)O)=C(C#N)C1c1ccco1 (configuration not stated) | -8% (inactive)
96 | Cn1c(SCc2ccon2)nc2ccccc2c1=O | 2.4% (inactive)
97 | O=S(=O)(O/N=C1\CCCc2ccccc21)c1ccccc1 | 21.4% (inactive)
